# Assay results as given in PubChem BioAssay (NCI).
# The panel holds about 83,000 compounds, 20% with a hit somewhere; the sample as a whole holds those more often.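 For each line, cells grew in 96-well plates with the test compound present at a single concentration for 48 hours.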 Values without a mark were called inactive. Active and inactive are the calls of the source.
# Tested on: HS 578T breast
# Assay: NCI-60 one-dose screen, 48 h (100 = growth as untreated, 0 = no growth, -100 = all killed)
# Conditions: 10 µM unless noted
# Description: Growth inhibition of the HS 578T human tumor cell line is measured as a screen for anti-cancer activity. Cells are grown in 96 well plates and exposed to the test compound for 48 hours. Compounds are tested at a single concentration, which is 10^-5 M for most compounds. The reported endpoint is percent growth (GI% or GIPRCNT), where numbers from 0 - 100% represent growth inhibition, and numbers from -100% - 0 represent cell death. For example, a value of 40 represents 60% growth inhibition. A value of 0 means no net growth occurred over the course of the experiment. A value of -40 indicates 40% of cells at the beginning of the experiment died by the end of the experiment. A value of -100 means all cells are dead at the end of the experiment.
# NCI-60 Human Tumor Cell Lines Screen was performed using the standard one-dose NCI protocol, which is described in more detail at https://dtp.cancer.gov/discovery_development/nci-60/default.htm.
# Compounds with GIPRCNT values below 10 were considered active. Activity score was based on GIPRCNT using the following formula: […]
# Score is 0 for GIPRCNT values of 100 or above, 50 for GIPRCNT values of 0, and 100 for GIPRCNT values of -100.
row,SMILES,growth
1,CC[C@@H](C)OC(=O)c1nn(C(C)=O)c2ccccc12,106%
2,Oc1cc(O)c2c(=S)cc(-c3ccc(Cl)cc3)oc2c1,40.5%
3,COc1ncc(-c2ccc3ncnc(Nc4cccc(Cl)c4)c3c2)cc1NS(C)(=O)=O,16.2%
4,CSc1nc(NCCCNc2ccnc3cc(Cl)ccc23)cc(-c2ccccc2)n1,65%
5,COc1cccc2c1C(=O)c1c(O)c3c(c(O)c1C2=O)C[C@@](O)(/C(C)=N/NC(=O)c1ccc(Cl)cc1)C[C@@H]3OC1CC(N)C(O)C(C)O1 (stereo not given in full),-28.4% (active)
6,CCCCCCCCCCCCN1CCCC(C)C1 (stereo not given),99.8%
7,O=c1c2c3c(sc2n2c(CCl)nnc2n1Cc1ccccc1)CCCC3,-36.1% (active)
8,O=C1c2cccnc2C(=O)c2c1c(C(=O)OCCN1CCCCC1)c1ccccn21,-0.578% (active)
9,C=CC[N+]1(CC)CCN=C1CCCCCCCCCCCCCCCCC (stereo not given),-41.3% (active)
10,O=C(/C=C/c1ccc(Cl)cc1)/C=C/c1cc2ccccc2[nH]c1=O,91.2%
11,O=C(Nc1ccc(CN2CCOCC2)cc1)c1[nH]ncc1Nc1ncnc2sccc12,-2.92% (active)
12,O=C(/C=C/c1ccc(B(O)O)cc1)/C=C/c1ccc(B(O)O)cc1,4.54% (active)
13,COc1ccc(/C=c2/c(=O)[nH]c3nc4sc(C)c(C)c4c(=O)n23)cc1,99.6%
14,COC(=O)C12C3C(=O)N(c4ccc(OC)cc4)C(=O)C3C(c3cn(-c4ccccc4)nc3C)N1[C@H](c1cn(-c3ccccc3)nc1C)[C@@H]1C(=O)N(c3ccc(OC)cc3)C(=O)[C@@H]12 (stereo not given in full),106%
15,NS(=O)(=O)c1ccc(-n2ncc3c(=O)[nH]c(CN4CCN(c5cc6c(cc5F)c(=O)c(C(=O)O)cn6C5CC5)CC4)nc32)cc1,97.8%
16,N=S(=O)(NC(=O)c1ccc(Cl)cc1Cl)c1ccc(Br)s1 (stereo not given),87.3%
17,CC(C)CC(CC1=CCC2CC1C2(C)C)C1=C(O)C(C)(C)C(=O)C(C)(C)C1=O (stereo not given),6.67% (active)
18,CCOC(=O)/C=C/c1ccc(C(=O)OCC)[nH]1,74%
19,O=C(Nc1ccc(F)cc1)Nc1ccc(CCO)cc1,106%
20,CS(CCCCN=C=S)=NC(=O)c1c(F)c(F)c(F)c(F)c1F (stereo not given),90.8%

row,SMILES,growth
1,CNCc1cccc2c1OCCOCCOCCN(C)S(=O)(=O)c1ccc(cc1)-c1cnc(N)c(n1)C(=O)N2,56.9%
2,NC(CC(=O)O)C(=O)OCc1ccccc1 (stereo not given),101%
3,CCN(CC)CCC(=O)Nc1ccc(Cn2nnc3c2C(=O)c2nnn(Cc4ccc(NC(=O)CCN(CC)CC)cc4)c2C3=O)cc1,14.2%
4,N=c1c2ccccc2nc2n1CCCCC2,95.4%
5,CNc1cc2nc3cc(NC)c(C)cc3cc2cc1C,13.1%
6,CCCCCCCCCCCCCCCCNCCC[C@@H](C)[C@H]1CC[C@H]2[C@@H]3[C@H](OCCCN)C[C@@H]4C[C@H](OCCCN)CC[C@]4(C)[C@H]3C[C@H](OCCCN)[C@]12C,-34% (active)
7,Cc1ccc2c(c1)C(=O)/C(=C/c1ccc(OCC(=O)c3ccccc3)cc1)O2,105%
8,c1ccc(Sc2ncnc3ccccc23)cc1,77.9%
9,O=[N+]([O-])c1cccc(-c2nc3sccn3c2-c2ccnc(NCCCNS(=O)(=O)c3cccc(F)c3)n2)c1,31.2%
10,O=C1C=CC(=O)c2c1nc1n2CCCC1,73.1%
11,Nc1cc(-c2nc3sccn3c2-c2ccnc(NCCCNS(=O)(=O)c3ccc(F)cc3)n2)ccc1F,77.4%
12,CN(C)c1ccc(/C=C(\C#N)c2nc3ccccc3s2)cc1,104%
13,COc1nc2c(cc1S(=O)(=O)c1ccccc1)CCc1c-2cnn1-c1ccc(Cl)cc1,82%
14,COC(=O)[C@@H]1CC[C@]2(C)[C@H](CC[C@@H]3O[C@@]32C)[C@@]1(C)CC(=O)c1ccoc1,88.2%
15,Cn1c(=O)c2[nH]c(C(O)C(O)C(O)C(O)CO)nc2n(C)c1=O (stereo not given),107%
16,Cc1cc(N/N=C/c2nc(-c3ccc(Cl)cc3)oc2C)c2cc(Br)ccc2n1,78.6%
17,O=C1C2CC=CCC2C(=O)N1CNc1ccc(Cl)cc1 (stereo not given),79.3%
18,Brc1cccc(-c2cc(-c3ccc4c(c3)OCCO4)[nH]n2)c1,30% [25 µM]
19,CC(C)[C@@H]1CC[C@]2(C(=O)NCCCCN=C(N)N)CC[C@]3(C)[C@H](CC[C@@H]4[C@@]5(C)CCC(=O)C(C)(C)[C@@H]5CC[C@]43C)[C@@H]12,73%
20,COc1ccc(C(=O)COc2ccc(/C=C3\Oc4ccc(Cl)cc4C3=O)cc2)cc1,91.8%
